Experimental data from PubChem BioAssay (Tox21).
Records with an inconclusive call do not appear. Calls of active or inactive are those of the source. Unless noted, calls come from the whole dose curve; as a rule, active = well fitted curve in the direction sought with a large enough effect in the repeat runs; inconclusive = weak or mixed curves; inactive = no such curve, though single readings can be large; an effect the other way counts as inactive or inconclusive.

Columns and labels:
[1] = qHTS assay to identify small molecule antagonists of the estrogen related receptor (ERR) signaling pathway from Tox21 library - cell viability counter screen (AID 1224834); note: nearly all actives have a fitted effect of over 30% in size; note: potency is the fitted concentration of half-maximal effect
Method in brief: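 Fluorescence from CellTiter-Fluor gives the viability read-out, taken 30 min after reagent addition. Before that, ERR cells seeded 6 h earlier were incubated with compounds for 17.5 h at 37 C.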

[2] = molecular target: Luciferin 4-monooxygenase (Photinus pyralis) (UniProt P08659); test: qHTS assay to identify small molecule inhibitors of firefly luciferase (AID 1224835); note: nearly all actives have a fitted effect of over 25% in size; note: potency is the fitted concentration of half-maximal effect
Method in brief: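 Quantitative HTS format; KM concentrations of both substrates. Purified P. pyralis FLuc activity quantified from luminescence images.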

[3] = qHTS assay to identify small molecule antagonists of the constitutive androstane receptor (CAR) signaling pathway - cell viability counter screen (AID 1224837); note: nearly all actives have a fitted effect of over 45% in size; note: potency is the fitted concentration of half-maximal effect
Method in brief: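 HepG2-CYP2B6-hCAR cells, 2500/well, 4 hr pre-incubation; compound titration, 15 conc.; CITCO 50 nM final; 23 hr, 37 C/5% CO2; CellTiter-Fluor, fluorescence intensity.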

[4] = molecular target: Nuclear receptor subfamily 1 group I member 3 (Homo sapiens) (UniProt Q14994); test: qHTS assay to identify small molecule antagonists of the constitutive androstane receptor (CAR) signaling pathway (AID 1224838);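 note: HepG2 cells stably expressing hCAR with CYP2B6 luciferase reporter stimulated by CITCO; nearly all actives have a fitted effect of over 40% in size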; note: potency is the fitted concentration of half-maximal effect
Method in brief: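 HepG2-CYP2B6-hCAR cells; 4 h pre-incubation; cpd (15 conc) + CITCO 50 nM final; 24 h, 37 C/5% CO2; ONE-Glo, luminescence.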

[5] = molecular target: Nuclear receptor subfamily 1 group I member 3 (Homo sapiens) (UniProt Q14994); test: qHTS assay to identify small molecule agonists of the constitutive androstane receptor (CAR) signaling pathway (AID 1224839); note: nearly all actives have a fitted effect of over 15% in size; note: potency is the fitted concentration of half-maximal effect;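 for activation: HepG2 cells stably carrying human CAR and a CYP2B6 luciferase reporter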
Method in brief: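 Stable hCAR/CYP2B6-2.2kb HepG2 line in DMEM with 10% FBS; compounds (15 concentrations) and 0.75 uM PK11195 final, 24 h at 37 C/5% CO2, then ONE-Glo luminescence after 30 min.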

[6] = qHTS assay to identify small molecule antagonists of the estrogen related receptor signaling pathway with the pleiotropic PPARgamma coactivator (PGC) from Tox21 10K library - cell viability counter screen (AID 1224840; active = well fitted cell-killing curve with a large enough effect in the repeat runs, not every such curve was filed as active; note: nearly all actives have a fitted effect of over 40% in size; note: potency is the fitted concentration of half-maximal effect)
Method in brief: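 PGC/ERR cells, 2,000/well; 6 h pre-incubation 37 C/5% CO2; cpd in DMSO via pin tool; 17.5 h 37 C; CellTiter-Fluor, 30 min; fluorescence.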

[7] = qHTS RealTime-Glo MT Cell Viability Assay in HepG2 cells - 24 hour (AID 1224867); note: nearly all actives have a fitted effect of over 50% in size
Method in brief: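 Tox21 10K library screened in qHTS format on HepG2 cells carrying RealTime-Glo reagents. Compounds were added after a 5 h preincubation, and the luminescent signal from continuous culture was measured repeatedly during 40 h treatment.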

[8] = qHTS RealTime-Glo MT Cell Viability Assay in HEK293 cells - 32 hour (AID 1224868); note: nearly all actives have a fitted effect of over 50% in size; note: potency is the fitted concentration of half-maximal effect
Method in brief: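 Luminescence generated by NanoLuc from substrate produced by living HEK293 cells served as the viability signal. Each value reflects the reading at its stated time point during continuous 40 h compound exposure at 37 C.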

[9] = A CellTox Green Cytotoxicity Assay to monitor cytotoxicity in HEK293 cells - 0 hour (AID 1224869); note: nearly all actives have a fitted effect of over 50% in size
Method in brief: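 Nonlytic real-time cytotoxicity: HEK293 + CellTox Green reagent plated, 5 h preincubation, pintool compound addition (23 nL in DMSO), 37 C for 40 h, fluorescence measured at successive time points.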

[10] = qHTS RealTime-Glo MT Cell Viability Assay in HepG2 cells - 40 hour (AID 1224870); note: nearly all actives have a fitted effect of over 50% in size; note: potency is the fitted concentration of half-maximal effect
Method in brief: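 HepG2 cells mixed with RealTime-Glo MT reagents (NanoLuc plus cell-permeant prosubstrate) were seeded at 600 cells/well, incubated 5 h at 37 C/5% CO2, then pinned with compounds in DMSO; nonlytic luminescence tracked viability during 40 h treatment.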

[11] = qHTS assay to identify small molecule agonists of the constitutive androstane receptor (CAR) signaling pathway - cell viability counter screen (AID 1224836); note: nearly all actives have a fitted effect of over 45% in size; note: potency is the fitted concentration of half-maximal effect
Method in brief: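 Fluorescence from CellTiter-Fluor indicates live cells after 23 h exposure. The human hepatoma line expresses hCAR and a CYP2B6-2.2kb reporter. Incubation medium contains 0.75 uM PK11195 (final).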

[12] = qHTS assay to identify small molecule agonists of H2AX (AID 1224845; active = well fitted activation curve with a large enough effect in the signal ratio in the repeat runs, not every such curve was filed as active; the % refers to the signal ratio)
Method in brief: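 Wild-type CHO-K1 cells plated overnight, then exposed 3 hr at 37C to compounds at 15 concentrations (0.76% DMSO). Lysed, then HTRF anti-pH2AX(S139)-cryptate/anti-H2AX-d2 detection after 24 hr at room temperature; emissions 665 and 620 nm.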

[13] = qHTS assay to identify small molecule agonists of H2AX - cell viability counter screen (AID 1224847; calls by dose curve; note: nearly all actives have a fitted effect of over 30% in size; note: potency is the fitted concentration of half-maximal effect)
Method in brief: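 Viability of CHO-K1 (wild type) cells after 3 hr compound exposure was measured by CellTiter-Glo luminescence.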

[14] = qHTS assay to identify small molecule agonists of the hypoxia (HIF-1) signaling pathway - cell viability counter screen (AID 1224844; calls by dose curve; note: nearly all actives have a fitted effect of over 50% in size; note: potency is the fitted concentration of half-maximal effect)
Method in brief: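 ME-180 HRE-bla cells, 2,000/well, 0.5% dialyzed FBS; 5 hr settle, 17 hr compound at 37C/5% CO2; CCF4-AM reporter read first, then CellTiter-Glo luminescence after 30 min RT.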

[15] = qHTS assay to identify small molecule agonists of the hypoxia (HIF-1) signaling pathway (AID 1224846; active = well fitted activation curve with a large enough effect in the signal ratio in the repeat runs, not every such curve was filed as active; the % refers to the signal ratio)
Method in brief: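 Cell line: CellSensor HRE-bla ME-180; 2,000 cells/well; 0.5% dialyzed FBS; 5 h preincubation; DMSO compound pin transfer; 17 h, 37C, 5% CO2; CCF4-AM added; bla FRET signal scored for activation.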

[16] = qHTS assay to identify small molecule antagonists of the estrogen related receptor signaling pathway with the pleiotropic PPARgamma coactivator (PGC) from Tox21 10K library (AID 1224841; call rule not given here)
Method in brief: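 PGC/ERR cell line, 2,000 cells/well; 6 h pre-incubation 37 C/5% CO2; compounds (DMSO) pinned in; 18 h, 37 C; One-Glo, 30 min RT; luminescence.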

[17] = qHTS assay to identify small molecule agonists of the estrogen related receptor signaling pathway with the pleiotropic PPARgamma coactivator (PGC) from Tox21 10K library (AID 1224842); note: nearly all actives have a fitted effect of over 15% in size; note: potency is the fitted concentration of half-maximal effect
Method in brief: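 PGC/ERR reporter cells (NTP line) were seeded 2,000 per well, rested 6 h at 37 C/5% CO2, then pin-dosed with compounds in DMSO for 18 h at 37 C; luciferase read by One-Glo luminescence after 30 min at room temperature.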

[18] = molecular target: Thyrotropin receptor (Homo sapiens) (UniProt P16473); test: qHTS assay to identify small molecule agonists of the thyroid stimulating hormone receptor (TSHR) signaling pathway (AID 1224843; calls by dose curve; note: nearly all actives have a fitted effect of over 45% in size; note: potency is the fitted concentration of half-maximal effect)
Method in brief: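 TSHR-expressing HEK293 cells (800 per well) were exposed to compounds for 30 min at room temperature. cAMP was then detected by HTRF competition with cAMP-d2 and anti-cAMP cryptate, read after 1 h at room temperature. Fifteen concentrations, triplicate.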

[19] = qHTS assay to identify small molecule antagonists of the estrogen related receptor (ERR) signaling pathway from Tox21 library (AID 1224848); note: nearly all actives have a fitted effect of over 50% in size
Method in brief: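 Cells: ERR line, 2,000/well; 6 h preincubation 37 C/5% CO2. Cpd in DMSO via pin tool; 18 h, 37 C. ONE-Glo, 30 min RT, luminescence.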

[20] = qHTS assay to identify small molecule agonists of the estrogen related receptor (ERR) signaling pathway from Tox21 library (AID 1224849; calls by dose curve; note: nearly all actives have a fitted effect of over 15% in size); settings: ERR reporter cell line, ONE-Glo luciferase, 18 h; at 92.4 µM (top of the series) unless noted
Method in brief: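 ERR cells, 6 h pre-incubation 37 C/5% CO2; cpd in DMSO pinned; 18 h 37 C; ONE-Glo added, 30 min RT; luminescence read. Agonist mode, qHTS.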
% is set by controls: 0 for no effect and ±100 for the full control effect.

Sequence of Luciferin 4-monooxygenase (Photinus pyralis) (P08659 whole entry, looked up): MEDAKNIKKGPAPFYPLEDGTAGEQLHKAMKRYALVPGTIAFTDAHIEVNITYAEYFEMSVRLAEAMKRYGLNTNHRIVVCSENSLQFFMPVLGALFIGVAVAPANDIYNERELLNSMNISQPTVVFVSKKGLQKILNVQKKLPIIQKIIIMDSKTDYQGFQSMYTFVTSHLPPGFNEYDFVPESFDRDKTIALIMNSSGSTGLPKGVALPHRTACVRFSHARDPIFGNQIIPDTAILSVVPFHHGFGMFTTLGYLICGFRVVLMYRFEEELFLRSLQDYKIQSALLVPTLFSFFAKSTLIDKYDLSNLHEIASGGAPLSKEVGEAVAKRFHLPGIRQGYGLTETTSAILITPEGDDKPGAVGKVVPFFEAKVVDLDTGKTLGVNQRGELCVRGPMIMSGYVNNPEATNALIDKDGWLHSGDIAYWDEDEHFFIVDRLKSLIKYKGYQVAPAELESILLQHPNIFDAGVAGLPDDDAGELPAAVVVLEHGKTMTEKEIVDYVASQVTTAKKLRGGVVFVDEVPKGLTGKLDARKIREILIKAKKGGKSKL
Sequence of Thyrotropin receptor (Homo sapiens) (P16473 whole entry, looked up): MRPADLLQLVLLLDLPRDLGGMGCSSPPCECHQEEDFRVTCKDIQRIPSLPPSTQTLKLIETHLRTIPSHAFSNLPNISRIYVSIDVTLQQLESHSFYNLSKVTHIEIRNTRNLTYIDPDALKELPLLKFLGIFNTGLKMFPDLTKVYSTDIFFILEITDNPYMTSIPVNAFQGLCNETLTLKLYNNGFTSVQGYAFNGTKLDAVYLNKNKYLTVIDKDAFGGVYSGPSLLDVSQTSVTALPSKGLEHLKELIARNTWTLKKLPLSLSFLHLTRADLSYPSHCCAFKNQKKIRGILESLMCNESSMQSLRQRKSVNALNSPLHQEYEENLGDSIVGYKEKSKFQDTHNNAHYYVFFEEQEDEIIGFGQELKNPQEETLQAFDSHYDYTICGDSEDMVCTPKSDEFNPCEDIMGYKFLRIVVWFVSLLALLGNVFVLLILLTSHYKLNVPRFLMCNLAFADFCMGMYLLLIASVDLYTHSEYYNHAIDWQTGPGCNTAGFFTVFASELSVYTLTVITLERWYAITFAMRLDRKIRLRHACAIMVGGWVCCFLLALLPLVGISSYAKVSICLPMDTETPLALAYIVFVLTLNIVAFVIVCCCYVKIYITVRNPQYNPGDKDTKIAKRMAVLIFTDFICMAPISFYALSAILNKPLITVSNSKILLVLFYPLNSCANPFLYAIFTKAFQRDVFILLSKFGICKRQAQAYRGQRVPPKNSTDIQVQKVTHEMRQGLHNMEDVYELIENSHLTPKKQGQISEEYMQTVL
Sequence of Nuclear receptor subfamily 1 group I member 3 (Homo sapiens) (Q14994 whole entry, looked up): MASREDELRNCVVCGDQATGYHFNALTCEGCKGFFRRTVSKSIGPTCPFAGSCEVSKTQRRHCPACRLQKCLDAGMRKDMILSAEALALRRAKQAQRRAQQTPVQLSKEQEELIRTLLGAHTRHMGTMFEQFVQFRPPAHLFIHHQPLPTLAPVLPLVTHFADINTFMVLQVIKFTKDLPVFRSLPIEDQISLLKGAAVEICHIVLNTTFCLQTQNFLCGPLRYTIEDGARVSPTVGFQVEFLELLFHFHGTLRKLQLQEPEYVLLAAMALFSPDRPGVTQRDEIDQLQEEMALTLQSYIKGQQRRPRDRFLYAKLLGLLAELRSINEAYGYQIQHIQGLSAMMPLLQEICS

CO/N=C(\C(=O)OC)c1ccccc1CO/N=C(\C)c1cccc(C(F)(F)F)c1
active: Potency [5] 8.63 µM | Potency [8] 12.3 µM
inactive: Potency [1] | Potency [2] | Potency [3] | Potency [4] | Potency [6] | Potency [7] | Potency [9] | Potency [10]

CC(=O)[O-].CC(=O)[O-].O.O.[Zn+2]
inactive: Potency [1] | Potency [11] | Potency [6] | Potency [12] | Potency [13] | Potency [7] | Potency [8] | Potency [10]

C1=CCC=C1
inactive: Potency [1] | Potency [11] | Potency [3] | Potency [6] | Potency [14] | Potency [13] | Potency [9] | Potency [10]

O.O.O.O.O.O.O.O=S(=O)([O-])[O-].[Co+2]
inactive: Potency [1] | Potency [11] | Potency [3] | Potency [14] | Potency [12] | Potency [13] | Potency [7] | Potency [8] | Potency [9] | Potency [10]

O=[N+]([O-])c1cc(C(F)(F)F)c(Cl)c([N+](=O)[O-])c1Nc1ncc(C(F)(F)F)cc1Cl
inactive: Potency [5]
active: Potency [1] 27.3 µM | Potency [11] 15.4 µM | Potency [4] 13.7 µM | Potency [6] 8.63 µM | Potency [14] 6.92 µM | Potency [13] 50.5 µM | Potency [10] 11 µM

S=C=Nc1ccccc1
inactive: Potency [1] | Potency [11] | Potency [4] | Potency [6] | Potency [14] | Potency [12] | Potency [15] | Potency [13] | Potency [8] | Potency [9] | Potency [10]

c1ccc2c(c1)cc1ccc3cccc4ccc2c1c34
inactive: Potency [1] | Potency [16] | Potency [18] | Potency [14] | Potency [13] | Potency [19] | Potency [8] | Potency [9] | Potency [10]
active: Potency [2] 10.2 µM | Potency [17] 22.1 µM | activity change, positive = activation [20] 61.3%

Brc1cccc(-c2ccccc2)c1
inactive: Potency [1] | Potency [11] | Potency [3] | Potency [4] | Potency [5] | Potency [6] | Potency [16] | Potency [17] | Potency [14] | Potency [15] | Potency [19] | activity change, positive = activation [20] -0.973% | Potency [7] | Potency [8] | Potency [9] | Potency [10]

ClSC(Cl)(Cl)Cl
inactive: Potency [1] | Potency [11] | Potency [3] | Potency [4] | Potency [5] | Potency [6] | Potency [16] | Potency [18] | Potency [14] | Potency [12] | Potency [15] | Potency [13] | Potency [19] | activity change, positive = activation [20] 1.32% | Potency [7] | Potency [8] | Potency [9] | Potency [10]

FC(F)C(F)(F)OCC(Cn1cncn1)c1ccc(Cl)cc1Cl (stereo not drawn)
inactive: Potency [2] | Potency [14] | Potency [12] | Potency [15]
active: Potency [1] 43 µM | Potency [13] 112 µM

CCN(CC)Cc1nccn1-c1ccc([N+](=O)[O-])cc1C(=O)c1ccccc1Cl
inactive: Potency [1] | Potency [2] | Potency [16] | Potency [17] | Potency [18] | Potency [14] | Potency [12] | Potency [15] | Potency [19] | activity change, positive = activation [20] -10.7% [at 42.5 µM] | Potency [9] | Potency [10]
active: Potency [3] 26.6 µM

O=C(NC(=O)c1c(F)cccc1F)Nc1ccc(Oc2ccc(C(F)(F)F)cc2Cl)cc1F
active: Potency [8] 43.6 µM
inactive: Potency [2] | Potency [11] | Potency [3] | Potency [4] | Potency [6] | Potency [14] | Potency [15] | Potency [7] | Potency [9] | Potency [10]

CCCCC(CC)COC(=O)c1ccccc1C(=O)OCC(CC)CCCC (stereo not drawn)
active: Potency [5] 17.2 µM | Potency [18] 3.86 µM
inactive: Potency [2] | Potency [11] | Potency [3] | Potency [4] | Potency [14] | Potency [12] | Potency [15] | Potency [13] | Potency [7] | Potency [10]

Cc1c([N+](=O)[O-])c(C)c([N+](=O)[O-])c(C(C)(C)C)c1[N+](=O)[O-]
inactive: Potency [2] | Potency [11] | Potency [3] | Potency [4] | Potency [6] | Potency [16] | Potency [12] | Potency [19] | activity change, positive = activation [20] -4.01% | Potency [7] | Potency [8] | Potency [9] | Potency [10]
active: Potency [5] 34.4 µM | Potency [14] 24.5 µM
